Test results from the supplement of paper PMC8253809.
Where “and” joins values, the source holds several entries; their conditions need not be identical. Identical values can stand only once.

Key:
Experiment in all cases: growth inhibition (% activity, log2 RLU normalised to DMSO / staurosporine); higher = more growth inhibition
Details in all cases: 33 µM
DIPGX29 = tested on: DIPGX29 (H3.3 K27M diffuse intrinsic pontine glioma line)
How it was run: (§1)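 In triplicate, pHGG cell lines and H9-derived neural stem cells were treated for 7 days at 37 °C, 5% CO2 with approved drugs at a single final concentration of about 33 μM, added by pin tool. CellTiter-Glo luminescence, after log2 transformation, was normalised on each plate to % activity between solvent and positive control wells. Growth inhibition is reported as the median across replicates.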

DIPGX37 = tested on: DIPGX37 (H3.3 K27M diffuse intrinsic pontine glioma line)
How it was run: as §1

DIPGX7 = tested on: DIPGX7 (H3.3 K27M diffuse intrinsic pontine glioma line)
How it was run: as §1

DIPGX9 = tested on: DIPGX9 (diffuse intrinsic pontine glioma line)
How it was run: as §1

HGGX39 = tested on: HGGX39 (paediatric high-grade glioma line)
How it was run: as §1

HGGX6 = tested on: HGGX6 (H3.3 G34R paediatric high-grade glioma line)
How it was run: as §1

HNSC = tested on: HNSC
How it was run: as §1

SUDIPGIV = tested on: SUDIPGIV (diffuse intrinsic pontine glioma line)
How it was run: as §1

SUDIPGVI = tested on: SUDIPGVI (diffuse intrinsic pontine glioma line)
How it was run: as §1

SUDIPGXIII = tested on: SUDIPGXIII (diffuse intrinsic pontine glioma line)
How it was run: as §1

SMILES: C[C@H]1C[C@H]2[C@@H]3CCC4=CC(=O)C=C[C@]4(C)[C@H]3C(=O)C[C@]2(C)[C@@]1(O)C(=O)CO
- growth inhibition (DIPGX29): -1.49%
- growth inhibition (DIPGX37): -0.985%
- growth inhibition (DIPGX7): 2.72%
- growth inhibition (DIPGX9): -1.67%
- growth inhibition (HGGX39): -0.401%
- growth inhibition (HGGX6): -2.95%
- growth inhibition (HNSC): -1.41%
- growth inhibition (SUDIPGIV): 0.457%
- growth inhibition (SUDIPGVI): -9.81%
- growth inhibition (SUDIPGXIII): 0.862%

SMILES: O=C(O)/C=C/c1ccc(Cn2ccnc2)cc1
- growth inhibition (DIPGX29): -4.29% and 0.0234%
- growth inhibition (DIPGX37): -1.97% and 1.55%
- growth inhibition (DIPGX7): -2.07% and 1.39%
- growth inhibition (DIPGX9): -1.94% and 0.49%
- growth inhibition (HGGX39): -2.45% and 1.57%
- growth inhibition (HGGX6): -3.87% and 2.09%
- growth inhibition (HNSC): 1.95% and -1.58%
- growth inhibition (SUDIPGIV): -2.48% and 0.0369%
- growth inhibition (SUDIPGVI): -6.52% and 1.83%
- growth inhibition (SUDIPGXIII): -0.879% and -16.2%

SMILES: [O-]n1ccccc1=S.[O-]n1ccccc1=S.[Zn+2]
- growth inhibition (DIPGX29): 61.5%
- growth inhibition (DIPGX37): 60.4%
- growth inhibition (DIPGX7): 56.6%
- growth inhibition (DIPGX9): 56.4%
- growth inhibition (HGGX39): 20.2%
- growth inhibition (HGGX6): 59.7%
- growth inhibition (HNSC): 58.4%
- growth inhibition (SUDIPGIV): 48.4%
- growth inhibition (SUDIPGVI): 59.2%
- growth inhibition (SUDIPGXIII): 59.7%

SMILES: CCOc1nc2cccc(C(=O)O)c2n1Cc1ccc(-c2ccccc2-c2noc(=O)[nH]2)cc1
- growth inhibition (DIPGX29): -0.219%
- growth inhibition (DIPGX37): 0.379%
- growth inhibition (DIPGX7): 0.841%
- growth inhibition (DIPGX9): 0.153%
- growth inhibition (HGGX39): 0.215%
- growth inhibition (HGGX6): -1.71%
- growth inhibition (HNSC): 0.888%
- growth inhibition (SUDIPGIV): -0.526%
- growth inhibition (SUDIPGVI): 1.43%
- growth inhibition (SUDIPGXIII): -1.07%

SMILES: Nc1ccn([C@@H]2O[C@H](CO)[C@@H](O)C2(F)F)c(=O)n1
- growth inhibition (DIPGX29): 16.7% and 17.4%
- growth inhibition (DIPGX37): 13.6% and 13%
- growth inhibition (DIPGX7): 16.9% and 16.6%
- growth inhibition (DIPGX9): 20.2%
- growth inhibition (HGGX39): 20.4% and 20%
- growth inhibition (HGGX6): 13.5% and 14.1%
- growth inhibition (HNSC): 52.4% and 59.5%
- growth inhibition (SUDIPGIV): 41.6% and 46%
- growth inhibition (SUDIPGVI): 4.24% and 4.14%
- growth inhibition (SUDIPGXIII): 9.89% and 11.3%

SMILES: O=P(O)(O)C(Cl)(Cl)P(=O)(O)O
- growth inhibition (DIPGX29): 0.766%
- growth inhibition (DIPGX37): -0.716%
- growth inhibition (DIPGX7): 0.292%
- growth inhibition (DIPGX9): 1.96%
- growth inhibition (HGGX39): 2.08%
- growth inhibition (HGGX6): -0.402%
- growth inhibition (HNSC): 0.239%
- growth inhibition (SUDIPGIV): 0.894%
- growth inhibition (SUDIPGVI): 2.08%
- growth inhibition (SUDIPGXIII): -0.0137%

SMILES: CCC[C@@H]1C[C@@H](C(=O)N[C@@H]([C@H]2O[C@H](SC)[C@H](O)[C@@H](O)[C@H]2O)[C@@H](C)O)N(C)C1
- growth inhibition (DIPGX29): -2.47%
- growth inhibition (DIPGX37): 0.84%
- growth inhibition (DIPGX7): -0.347%
- growth inhibition (DIPGX9): 0.338%
- growth inhibition (HGGX39): -0.628%
- growth inhibition (HGGX6): -0.292%
- growth inhibition (HNSC): 0.119%
- growth inhibition (SUDIPGIV): 0.1%
- growth inhibition (SUDIPGVI): -1.6%
- growth inhibition (SUDIPGXIII): 0.849%

SMILES: O=C(O)C(=O)O.[NH-]C1CCCCC1[NH-].[Pt+2] (stereo not given)
- growth inhibition (DIPGX29): -0.101%
- growth inhibition (DIPGX37): 2.05%
- growth inhibition (DIPGX7): -0.541%
- growth inhibition (DIPGX9): 7.2%
- growth inhibition (HGGX39): -0.76%
- growth inhibition (HGGX6): 1.66%
- growth inhibition (HNSC): 1.98%
- growth inhibition (SUDIPGIV): -1.88%
- growth inhibition (SUDIPGVI): 0.474%
- growth inhibition (SUDIPGXIII): 1.07%

SMILES: N[C@@H](Cc1cc(I)c(Oc2ccc(O)c(I)c2)c(I)c1)C(=O)O
- growth inhibition (DIPGX29): 3.32%
- growth inhibition (DIPGX37): 3.94%
- growth inhibition (DIPGX7): 1.41%
- growth inhibition (DIPGX9): 2.64%
- growth inhibition (HGGX39): 5.93%
- growth inhibition (HGGX6): -3.21%
- growth inhibition (HNSC): 13.2%
- growth inhibition (SUDIPGIV): 14.9%
- growth inhibition (SUDIPGVI): 10.1%
- growth inhibition (SUDIPGXIII): 0.729%

SMILES: CCC1=C(C)CN(C(=O)NCCc2ccc(S(=O)(=O)NC(=O)N[C@H]3CC[C@H](C)CC3)cc2)C1=O
- growth inhibition (DIPGX29): 1.44%
- growth inhibition (DIPGX37): 2.15%
- growth inhibition (DIPGX7): -0.131%
- growth inhibition (DIPGX9): 1.61%
- growth inhibition (HGGX39): -0.27%
- growth inhibition (HGGX6): 0.0487%
- growth inhibition (HNSC): 4.42%
- growth inhibition (SUDIPGIV): -0.00514%
- growth inhibition (SUDIPGVI): 1.62%
- growth inhibition (SUDIPGXIII): 0.817%

SMILES: COCCOC(=O)C1=C(C)NC(C)=C(C(=O)OC/C=C/c2ccccc2)C1c1cccc([N+](=O)[O-])c1 (stereo not given)
- growth inhibition (DIPGX29): 2.85%
- growth inhibition (DIPGX37): 2.42%
- growth inhibition (DIPGX7): 5.44%
- growth inhibition (DIPGX9): 5.34%
- growth inhibition (HGGX39): 5.91%
- growth inhibition (HGGX6): 4.61%
- growth inhibition (HNSC): 5.17%
- growth inhibition (SUDIPGIV): 6.24%
- growth inhibition (SUDIPGVI): 3.03%
- growth inhibition (SUDIPGXIII): 0.864%

SMILES: CO[C@H]1O[C@@H]2O[C@@]3(C)CC[C@H]4[C@H](C)CC[C@@H]([C@H]1C)[C@@]24OO3
- growth inhibition (DIPGX29): 0.229%
- growth inhibition (DIPGX37): 0.466%
- growth inhibition (DIPGX7): 1.37%
- growth inhibition (DIPGX9): 2.08%
- growth inhibition (HGGX39): 3.99%
- growth inhibition (HGGX6): 5.37%
- growth inhibition (HNSC): 3.37%
- growth inhibition (SUDIPGIV): 13.7%
- growth inhibition (SUDIPGVI): 1.25%
- growth inhibition (SUDIPGXIII): 14.3%

SMILES: CC[C@H](C)C(=O)O[C@H]1C[C@H](O)C=C2C=C[C@H](C)[C@H](CC[C@@H](O)C[C@@H](O)CC(=O)O)[C@H]21
- growth inhibition (DIPGX29): 1.52%
- growth inhibition (DIPGX37): -5.39%
- growth inhibition (DIPGX7): 5.32%
- growth inhibition (DIPGX9): 1.14%
- growth inhibition (HGGX39): 8.71%
- growth inhibition (HGGX6): 5.23%
- growth inhibition (HNSC): 17.3%
- growth inhibition (SUDIPGIV): 1.99%
- growth inhibition (SUDIPGVI): -4.73%
- growth inhibition (SUDIPGXIII): 2.62%

SMILES: O=C1N=C(O)NC1(c1ccccc1)c1ccccc1
- growth inhibition (DIPGX29): 0.482% and -0.485%
- growth inhibition (DIPGX37): 2.42% and 3.19%
- growth inhibition (DIPGX7): 1.26% and 0.465%
- growth inhibition (DIPGX9): 0.659% and -0.0101%
- growth inhibition (HGGX39): 1.57% and 1.18%
- growth inhibition (HGGX6): 2.58% and 1.56%
- growth inhibition (HNSC): 0.737% and -1.81%
- growth inhibition (SUDIPGIV): -0.112% and -1.42%
- growth inhibition (SUDIPGVI): 1.87% and 2.15%
- growth inhibition (SUDIPGXIII): -17.1%

SMILES: CC(C)NCC(O)c1ccc(NS(C)(=O)=O)cc1 (stereo not given)
- growth inhibition (DIPGX29): -1.59%
- growth inhibition (DIPGX37): 1.48%
- growth inhibition (DIPGX7): 1.46%
- growth inhibition (DIPGX9): 0.414%
- growth inhibition (HGGX39): 0.329%
- growth inhibition (HGGX6): -2.93%
- growth inhibition (HNSC): 9.65%
- growth inhibition (SUDIPGIV): 3.05%
- growth inhibition (SUDIPGVI): 2.59%
- growth inhibition (SUDIPGXIII): -1.17%

SMILES: CC(C)(C)c1ccc(C(O)CCCN2CCC(C(O)(c3ccccc3)c3ccccc3)CC2)cc1 (stereo not given)
- growth inhibition (DIPGX29): -0.594%
- growth inhibition (DIPGX37): -0.074%
- growth inhibition (DIPGX7): 0.488%
- growth inhibition (DIPGX9): 0.591%
- growth inhibition (HGGX39): 2.84%
- growth inhibition (HGGX6): 1.58%
- growth inhibition (HNSC): 0.144%
- growth inhibition (SUDIPGIV): -0.418%
- growth inhibition (SUDIPGVI): -2.2%
- growth inhibition (SUDIPGXIII): -0.826%

SMILES: CCc1oc2ccccc2c1C(=O)c1cc(Br)c(O)c(Br)c1
- growth inhibition (DIPGX29): -0.0876%
- growth inhibition (DIPGX37): 0.798%
- growth inhibition (DIPGX7): -0.0754%
- growth inhibition (DIPGX9): -1.64%
- growth inhibition (HGGX39): -0.416%
- growth inhibition (HGGX6): 0.0697%
- growth inhibition (HNSC): -1.55%
- growth inhibition (SUDIPGIV): -0.229%
- growth inhibition (SUDIPGVI): 0.671%
- growth inhibition (SUDIPGXIII): 2.79%
